Measurements reported in PubChem BioAssay AID1159580 (chemical genetic matrix, 2015).
“And” between values parts separate entries of the source, which are not always exact repeats. Equal values may be shown once. Hit rate of the full screen: of about 5,500 compounds, about 2,000 (36%) were called active. Not shown: some 18% with an inconclusive outcome. No stated cut-off is given here; in the data, active means normalized growth mostly below about 0.91 (no sharp cut-off); inconclusive means no clear call, values can overlap the other calls; inactive means mostly above about 0.92. The list shows a part of the results.

Assay: chemical genetic growth profiling, strain panel (AID 1159580);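 further: tested at 20 µM; growth read once vehicle control cultures reached saturation at 30 °C; 1 = growth at the plate median or of vehicle wells; lower values mean less growth of the strain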
Details: S. cerevisiae deletion strains, growth OD

Measured: normalized growth

C=C(C)[C@H]1COc2cc3oc(=O)ccc3cc2O1
inactive: locus YAL030W, strain snc1, active compounds read low 0.933 | locus YBR171W, strain sec66, active compounds read low 0.938 | locus YBR229C, strain ROT2, active compounds read low 0.956 | locus YDL005C, strain med2, active compounds read low 0.959 | locus YDL040C, strain nat1, active compounds read low 0.957 | locus YDL185W, strain tfp1, active compounds read low 0.924 | locus YDR001C, strain nth1, active compounds read low 0.956 | locus YDR159W, strain sac3, active compounds read low 0.905 | locus YDR195W, strain ref2 1.05 | locus YDR297W, strain sur2, active compounds read low 0.956 | locus YDR334W, strain swr1, active compounds read low 0.921 | locus YDR392W, strain spt3, active compounds read low 0.775 | locus YEL037C, strain rad23, active compounds read low 0.956 | locus YER111C, strain swi4, active compounds read low 0.961 | locus YFR010W, strain ubp6, active compounds read low 0.945 | locus YGL078C, strain dbp3, active compounds read low 0.993 | locus YGL167C, strain pmr1, active compounds read low 0.995 | locus YGL173C, strain kem1, active compounds read low 0.906 | locus YGL227W, strain vid30, active compounds read low 0.932 | locus YHR027C, strain rpn1, active compounds read low 0.929 | locus YHR079C, strain IRE1 (second series), active compounds read low 0.967 | locus YHR079C, strain IRE1, active compounds read low 1.01 | locus YHR094C, strain hxt1, active compounds read low 0.948 | locus YJL115W, strain asf1, active compounds read low 0.977 | locus YJL134W, strain LCB3, active compounds read low 0.934 | locus YJL154C, strain vps35, active compounds read low 0.958 | locus YJR066W, strain TOR1, active compounds read low 0.926 | locus YKL009W, strain mrt4, active compounds read low 0.965 | locus YKL068W, active compounds read low 0.985 | locus YKL085W, strain MDH1 (second series), active compounds read low 0.972 | locus YKL085W, strain MDH1, active compounds read low 0.972 | locus YKR026C, strain gcn3, active compounds read low 0.979 | locus YKR091W, strain srl3, active compounds read low 0.973 | locus YLL026W, active compounds read low 0.966 | locus YLL041C, strain sdh2, active compounds read low 0.989 | locus YLR027C, strain aat2, active compounds read low 0.935 | locus YLR113W, strain HOG1, active compounds read low 0.996 | locus YLR384C, strain iki3, active compounds read low 0.993 | locus YML120C, strain ndi1, active compounds read low 0.972 | locus YMR125W, strain sto1, active compounds read low 0.982 | locus YMR129W, active compounds read low 0.989 | locus YNL183C, strain NPR1, active compounds read low 0.925 | locus YNL209W, strain ssb2, active compounds read low 0.93 | locus YNL248C, strain rpa49, active compounds read low 0.932 | locus YNL250W, strain rad50, active compounds read low 0.995 | locus YNL322C, strain KRE1 (second series), active compounds read low 0.918 | locus YNR049C, strain mso1, active compounds read low 0.923 | locus YOL012C, strain htz1 0.694 | locus YOR001W, strain rrp6, active compounds read low 0.956 | locus YOR080W, strain dia2, active compounds read low 0.921 | locus YOR231W, strain MKK1, active compounds read low 0.978 | locus YOR290C, strain snf2, active compounds read low 0.888 | locus YOR316C, strain cot1, active compounds read low 0.991 | locus YPL240C, strain hsp82, active compounds read low 0.966 | locus YPL256C, strain CLN2, active compounds read low 1.03 | locus YPR141C, strain kar3, active compounds read low 0.988
active: locus YAL021C, strain ccr4, active compounds read low 0.52 | locus YAL026C, strain drs2, active compounds read low 0.51 | locus YBL061C, strain skt5, active compounds read low 0.213 | locus YBR009C, strain hhf1, active compounds read low 0.811 | locus YBR021W, strain FUR4, active compounds read low 0.116 | locus YBR023C, strain chs3, active compounds read low 0.339 | locus YBR231C, strain swc5, active compounds read low 0.786 | locus YBR279W, strain paf1, active compounds read low 0.931 | locus YCL011C, strain gbp2, active compounds read low 0.852 | locus YCL016C, strain dcc1, active compounds read low 0.736 | locus YCL029C, strain bik1, active compounds read low 0.72 | locus YCL061C, strain MRC1, active compounds read low 0.793 | locus YCL069W, strain vba3, active compounds read low 0.783 | locus YCR088W, strain abp1, active compounds read low 0.814 | locus YDL035C, strain GPR1, active compounds read low 0.491 | locus YDL074C, strain BRE1, active compounds read low 0.465 | locus YDL101C, strain DUN1, active compounds read low 0.36 | locus YDL192W, strain arf1, active compounds read low 0.111 | locus YDR069C, strain doa4, active compounds read low 0.888 | locus YDR101C, strain arx1, active compounds read low 0.724 | locus YDR137W, strain rgp1, active compounds read low 0.279 | locus YDR150W, strain NUM1, active compounds read low 0.53 | locus YDR162C, strain NBP2, active compounds read low 0.0606 | locus YDR318W, strain mcm21, active compounds read low 0.62 | locus YDR335W, strain msn5, active compounds read low 0.857 | locus YDR388W, active compounds read low 0.515 | locus YDR502C, strain sam2, active compounds read low 0.387 | locus YEL003W, strain gim4, active compounds read low 0.911 | locus YEL061C, strain CIN8 (second series), active compounds read low 0.447 | locus YER015W, strain faa2, active compounds read low 0.9 | locus YER016W, strain bim1, active compounds read low 0.791 | locus YER110C, active compounds read low 0.747 | locus YER155C, strain BEM2 (second series), active compounds read low 0.444 | locus YER155C, strain BEM2, active compounds read low 0.879 | locus YER167W, strain BCK2, active compounds read low 0.671 | locus YGL086W, strain mad1, active compounds read low 0.578 | locus YGL240W, strain doc1, active compounds read low 0.756 | locus YGL248W, strain PDE1, active compounds read low 0.385 | locus YGL253W, strain hxk2, active compounds read low 0.466 | locus YGR135W, strain pre9, active compounds read low 0.574 | locus YGR252W, strain gcn5, active compounds read low 0.28 | locus YHR013C, strain ard1, active compounds read low 0.692 | locus YHR030C, strain SLT2, active compounds read low 0.272 | locus YHR129C, strain ARP1, active compounds read low 0.554 | locus YHR142W, strain chs7, active compounds read low 0.148 | locus YHR200W, strain rpn10, active compounds read low 0.572 | locus YIL066C, strain RNR3, active compounds read low 0.407 | locus YIL073C, strain SPO22, active compounds read low 0.16 | locus YIL125W, strain kgd1, active compounds read low 0.916 | locus YIR030C, strain dcg1, active compounds read low 0.819 | locus YJL092W, strain hpr5, active compounds read low 0.903 | locus YJL095W, strain BCK1 (second series), active compounds read low 0.107 | locus YJL095W, strain BCK1, active compounds read low 0.0661 and 0.314 | locus YJL129C, strain trk1, active compounds read low 0.452 | locus YJL164C, strain tpk1, active compounds read low 0.871 | locus YJL166W, strain qcr8, active compounds read low 0.662 | locus YJL168C, strain set2, active compounds read low 0.887 | locus YJL187C, strain SWE1 (second series), active compounds read low 0.635 | locus YJL187C, strain SWE1, active compounds read low 0.886 | locus YJR043C, strain POL32, active compounds read low 0.249 | locus YKL160W, strain elf1, active compounds read low 0.749 | locus YKR001C, strain vps1, active compounds read low 0.0831 | locus YLL001W, strain dnm1, active compounds read low 0.868 | locus YLR039C, strain RIC1, active compounds read low 0.12 | locus YLR058C, strain SHM2, active compounds read low 0.571 | locus YLR102C, strain apc9, active compounds read low 0.863 | locus YLR221C, strain rsa3, active compounds read low 0.898 | locus YLR258W, strain gsy2, active compounds read low 0.902 | locus YLR262C, strain YPT6 (second series), active compounds read low 0.23 | locus YLR262C, strain YPT6, active compounds read low 0.166 | locus YLR268W, strain sec22, active compounds read low 0.597 | locus YLR320W, strain mms22, active compounds read low 0.75 | locus YLR330W, strain CHS5, active compounds read low 0.0549 | locus YLR342W, strain FKS1 (second series), active compounds read low 0.075 | locus YLR342W, strain FKS1, active compounds read low 0.0723 | locus YLR357W, strain rsc2, active compounds read low 0.538 | locus YLR370C, strain arc18, active compounds read low 0.657 | locus YLR371W, strain rom2, active compounds read low 0.123 | locus YLR418C, strain cdc73, active compounds read low 0.18 | locus YML016C, strain PPZ1, active compounds read low 0.548 | locus YML032C, strain rad52, active compounds read low 0.555 | locus YML124C, strain tub3, active compounds read low 0.805 | locus YMR058W, strain fet3, active compounds read low 0.838 | locus YMR078C, strain ctf18, active compounds read low 0.871 | locus YMR205C, strain PFK2, active compounds read low 0.776 | locus YMR223W, strain ubp8, active compounds read low 0.514 | locus YMR231W, strain pep5, active compounds read low 0.114 | locus YMR307W, strain GAS1, active compounds read low 0.192 | locus YNL067W, strain RPL9B, active compounds read low 0.841 | locus YNL071W, strain lat1, active compounds read low 0.827 | locus YNL153C, strain GIM3, active compounds read low 0.223 | locus YNL233W, strain BNI4, active compounds read low 0.408 | locus YNL271C, strain bni1, active compounds read low 0.846 | locus YNL298W, strain CLA4, active compounds read low 0.839 | locus YNL307C, strain MCK1, active compounds read low 0.37 | locus YNR052C, strain pop2, active compounds read low 0.273 | locus YOL147C, strain pex11, active compounds read low 0.757 | locus YOR061W, strain CKA2, active compounds read low 0.135 | locus YOR069W, strain VPS5, active compounds read low 0.687 | locus YOR070C, strain gyp1, active compounds read low 0.736 | locus YOR083W, strain WHI5, active compounds read low 0.728 | locus YOR106W, strain vam3, active compounds read low 0.387 | locus YOR136W, strain idh2, active compounds read low 0.867 | locus YOR144C, strain elg1, active compounds read low 0.833 | locus YOR184W, strain ser1, active compounds read low 0.387 | locus YOR265W, strain rbl2, active compounds read low 0.881 | locus YOR270C, strain vph1, active compounds read low 0.374 | locus YPL051W, strain arl3, active compounds read low 0.232 | locus YPL078C, strain atp4, active compounds read low 0.755 | locus YPL106C, strain sse1, active compounds read low 0.709 | locus YPL241C, strain CIN2, active compounds read low 0.286 | locus YPR119W, strain clb2, active compounds read low 0.354 | locus YPR163C, strain tif3, active compounds read low 0.889 | locus YPR167C, strain met16, active compounds read low 0.766 | strain wtn01, active compounds read low 0.468
